Experimental data reported in PubChem BioAssay (NCATS).
Inconclusive results are not listed. Entries that show only a call come without a potency. Activity calls are given as the source filed them. The call rests on the fitted dose curve; in most records, active means well fitted inhibition curve with a large enough effect; inconclusive means small, poorly fitted or top-dose-only effect; inactive means flat fitted curve, though single readings scatter.

The molecules below were run on PC26 (assay: qHTS profiling for inhibitors of Plasmodium falciparum proliferation (AID 504749; further: nearly all actives have a fitted effect of over 60% in size)). Conditions: P. falciparum in erythrocytes, SYBR Green DNA, 72 h; series mostly up to 28.7 µM.
Summary of the method: (§1)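 Parasite proliferation within erythrocytes, 72 h exposure. Endpoint: SYBR Green I fluorescence after overnight lysis at room temperature. Controls: 0.29 uM artemisinin, DMSO.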
Potency means the concentration at half of the fitted maximal effect.

Structure (SMILES)	Potency
Cn1c(=O)c2c(ncn2CCOC(=O)C(C)(C)Oc2ccc(Cl)cc2)n(C)c1=O	inactive
CC(C)NCC(O)COc1ccccc1-n1cccc1 (configuration not stated)	inactive
CC(C)Cc1ccc([C@@H](C)C(=O)NS(C)(=O)=O)cc1	inactive
N=C(N)c1ccc(/C=C/c2ccc(C(=N)N)cc2O)cc1	8.49 µM (active)
CC(=O)Oc1cccc(C(=O)O)c1OC(C)=O	inactive
CNC(=O)[C@H](Cc1c[nH]c2ccccc12)NC(=O)[C@@H](CC(=O)NO)CC(C)C	inactive
c1ccc2c(c1)Sc1ccccc1N2CCN1CCCC1	12 µM (active)
C[C@H](N)C(=O)N[C@@H](C)P(=O)(O)O	inactive
CC1=CC(=C(c2ccc(N)cc2)c2ccc(N)cc2)C=CC1=N	5.36 µM (active)
CNC(=O)c1c(I)c(C(=O)NCC(=O)Nc2c(I)c(C(=O)O)c(I)c(C(=O)NCCO)c2I)c(I)c(N(C)C(C)=O)c1I	inactive
CCSc1ccc2c(c1)N(CCCN1CCN(C)CC1)c1ccccc1S2	inactive
O=C1NCCN1c1ncc([N+](=O)[O-])s1	inactive
O=c1n(CC2CO2)c(=O)n(CC2CO2)c(=O)n1CC1CO1 (configuration not stated)	inactive
COc1ccc(/C=N/NC(=O)c2ccncc2)c(C(=O)O)c1OC	inactive

The molecules below were run on PC49 in the same assay as above. Conditions: P. falciparum in erythrocytes, SYBR Green DNA, 72 h; series mostly up to 28.7 µM.
Summary of the method: as §1

Structure (SMILES)	Potency
Oc1cccc(O)c1O	inactive
CC(=O)c1ccc2c(c1)N(CCCN1CCN(CCO)CC1)c1ccccc1S2	11.2 µM (active)
CCC(=O)c1ccc2c(c1)N(CCCN1CCN(CCO)CC1)c1ccccc1S2	10 µM (active)
CC[C@H]1OC(=O)[C@H](C)[C@@H](O[C@H]2C[C@@](C)(OC)[C@@H](O)[C@H](C)O2)[C@H](C)[C@@H](O[C@@H]2O[C@H](C)C[C@H](N(C)C)[C@H]2O)[C@](C)(O)C[C@@H](C)CN(C)[C@H](C)[C@@H](O)[C@]1(C)O	inactive
OCC1(CO)COC(C(Cl)(Cl)Cl)OC1	inactive
C#C[C@]1(O)CC[C@@H]2[C@H]3CCC4=CC(=O)CC[C@H]4[C@H]3C(=C)C[C@@]21CC	inactive
O=C(CCCN1CCN2CCCC2C1)c1ccc(F)cc1 (configuration not stated)	inactive
CCCC(CCC)C(=O)OC1C[C@H]2CC[C@@H](C1)[N+]2(C)C (some centres not stated)	inactive
CC(=O)Nc1c(I)c(C(=O)O)c(I)c(N(C)C(C)=O)c1I	inactive
CC(C)CCCCCCc1ccc(O)cc1	inactive
O=C1CCC(c2ccccc2)(C2CCN(Cc3ccccc3)CC2)C(=O)N1 (configuration not stated)	inactive
Cc1cccc(Nc2ncccc2C(=O)O)c1C	inactive
O=C(O)CCC/C=C\C[C@@H]1[C@@H](/C=C/[C@@H](O)COc2cccc(C(F)(F)F)c2)[C@H](O)C[C@@H]1O	inactive
CCCOC(=O)c1ccccc1O	inactive
CCOC(=O)c1cc(-c2ccccc2)nc2ccc(C)cc12	inactive
Cn1c(=O)c2c(ncn2CCOC(=O)C(C)(C)Oc2ccc(Cl)cc2)n(C)c1=O	inactive
CC(C)NCC(O)COc1ccccc1-n1cccc1 (configuration not stated)	inactive
CC(C)Cc1ccc([C@@H](C)C(=O)NS(C)(=O)=O)cc1	inactive
CC(=O)Oc1cccc(C(=O)O)c1OC(C)=O	inactive
CNC(=O)[C@H](Cc1c[nH]c2ccccc12)NC(=O)[C@@H](CC(=O)NO)CC(C)C	inactive
C[C@H](N)C(=O)N[C@@H](C)P(=O)(O)O	inactive
OCCOCCOCCO	inactive
CCN(CC)C(=O)c1cccnc1	inactive
CNC(=O)c1c(I)c(C(=O)NCC(=O)Nc2c(I)c(C(=O)O)c(I)c(C(=O)NCCO)c2I)c(I)c(N(C)C(C)=O)c1I	inactive
CCSc1ccc2c(c1)N(CCCN1CCN(C)CC1)c1ccccc1S2	inactive
O=c1n(CC2CO2)c(=O)n(CC2CO2)c(=O)n1CC1CO1 (configuration not stated)	inactive
Cc1cc(C(=O)NCCc2ccc(S(=O)(=O)NC(=O)NN3CCCCCC3)cc2)no1	inactive
COc1ccc(/C=N/NC(=O)c2ccncc2)c(C(=O)O)c1OC	inactive

The molecules below were run on SC27B in the same assay as above. Conditions: P. falciparum in erythrocytes, SYBR Green DNA, 72 h; series mostly up to 28.7 µM.
Summary of the method: as §1

Structure (SMILES)	Potency
Oc1cccc(O)c1O	inactive
OCC1(CO)COC(C(Cl)(Cl)Cl)OC1	inactive
C#C[C@]1(O)CC[C@@H]2[C@H]3CCC4=CC(=O)CC[C@H]4[C@H]3C(=C)C[C@@]21CC	inactive
O=C(CCCN1CCN2CCCC2C1)c1ccc(F)cc1 (configuration not stated)	inactive
CCCC(CCC)C(=O)OC1C[C@H]2CC[C@@H](C1)[N+]2(C)C (some centres not stated)	12.6 µM (active)
CC(C)=CCC/C(C)=C/CC/C(C)=C/CC/C=C(\C)CC/C=C(\C)CCC=C(C)C	inactive
O=C1CCC(c2ccccc2)(C2CCN(Cc3ccccc3)CC2)C(=O)N1 (configuration not stated)	inactive
Cc1cccc(Nc2ncccc2C(=O)O)c1C	inactive
CCOC(=O)[C@@H](N)CS	inactive
O=C(O)CCC/C=C\C[C@@H]1[C@@H](/C=C/[C@@H](O)COc2cccc(C(F)(F)F)c2)[C@H](O)C[C@@H]1O	inactive
CCCOC(=O)c1ccccc1O	inactive
CCOC(=O)c1cc(-c2ccccc2)nc2ccc(C)cc12	inactive
Cn1cc(NC(=O)c2cc(NC(=O)c3cc(NC=O)cn3C)cn2C)cc1C(=O)NCCC(=N)N	11.2 µM (active)
COc1ccc2c(c1)OC(C)(C)C(c1ccccc1)C2c1ccc(OCCN2CCCC2)cc1 (configuration not stated)	8.91 µM (active)
Cn1c(=O)c2c(ncn2CCOC(=O)C(C)(C)Oc2ccc(Cl)cc2)n(C)c1=O	inactive
CC(C)NCC(O)COc1ccccc1-n1cccc1 (configuration not stated)	inactive
CC(C)Cc1ccc([C@@H](C)C(=O)NS(C)(=O)=O)cc1	inactive
N=C(N)c1ccc(/C=C/c2ccc(C(=N)N)cc2O)cc1	10 µM (active)
CC(=O)Oc1cccc(C(=O)O)c1OC(C)=O	inactive
CNC(=O)[C@H](Cc1c[nH]c2ccccc12)NC(=O)[C@@H](CC(=O)NO)CC(C)C	inactive
c1ccc2c(c1)Sc1ccccc1N2CCN1CCCC1	8.91 µM (active)
C[C@H](N)C(=O)N[C@@H](C)P(=O)(O)O	inactive
CC1=CC(=C(c2ccc(N)cc2)c2ccc(N)cc2)C=CC1=N	3.16 µM (active)
OCCOCCOCCO	inactive
CCN(CC)C(=O)c1cccnc1	inactive
CNC(=O)c1c(I)c(C(=O)NCC(=O)Nc2c(I)c(C(=O)O)c(I)c(C(=O)NCCO)c2I)c(I)c(N(C)C(C)=O)c1I	inactive
O=C1NCCN1c1ncc([N+](=O)[O-])s1	inactive
O=c1n(CC2CO2)c(=O)n(CC2CO2)c(=O)n1CC1CO1 (configuration not stated)	inactive
Cc1cc(C(=O)NCCc2ccc(S(=O)(=O)NC(=O)NN3CCCCCC3)cc2)no1	inactive
COc1ccc(/C=N/NC(=O)c2ccncc2)c(C(=O)O)c1OC	inactive
